# This is a sample that favours compounds with a hit; in the whole collection about 3.6% have one here.
# Mdm2-MdmX inh – inhibitors of human Mdm2-MdmX association, primary screen, cell-based, luminescence, split luciferase, SaOS-2, uHTS. Protein Mdm4 (Homo sapiens) + E3 ubiquitin-protein ligase Mdm2 (Homo sapiens), …. SaOS-2 split-luciferase Mdm2/MdmX complementation. inhibition, % at 8 µM. 330,000 compounds, 3% hits;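 active = inhibition of at least 50% at 8 µM in the primary screen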
# Target sequence (O15151 whole entry, looked up): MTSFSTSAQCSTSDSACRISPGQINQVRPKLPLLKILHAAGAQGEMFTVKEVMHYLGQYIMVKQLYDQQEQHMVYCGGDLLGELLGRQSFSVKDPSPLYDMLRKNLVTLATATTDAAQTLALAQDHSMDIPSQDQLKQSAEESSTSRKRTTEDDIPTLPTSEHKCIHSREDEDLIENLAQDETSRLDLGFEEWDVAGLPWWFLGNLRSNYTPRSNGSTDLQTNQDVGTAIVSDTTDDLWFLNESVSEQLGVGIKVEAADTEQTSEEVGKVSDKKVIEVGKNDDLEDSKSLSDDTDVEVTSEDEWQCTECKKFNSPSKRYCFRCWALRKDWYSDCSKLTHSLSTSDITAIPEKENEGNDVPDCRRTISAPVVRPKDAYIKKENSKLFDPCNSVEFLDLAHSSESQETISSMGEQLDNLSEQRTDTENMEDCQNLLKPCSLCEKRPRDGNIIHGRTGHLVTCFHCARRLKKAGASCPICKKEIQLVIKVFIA
# Target sequence (Q00987 whole entry, looked up): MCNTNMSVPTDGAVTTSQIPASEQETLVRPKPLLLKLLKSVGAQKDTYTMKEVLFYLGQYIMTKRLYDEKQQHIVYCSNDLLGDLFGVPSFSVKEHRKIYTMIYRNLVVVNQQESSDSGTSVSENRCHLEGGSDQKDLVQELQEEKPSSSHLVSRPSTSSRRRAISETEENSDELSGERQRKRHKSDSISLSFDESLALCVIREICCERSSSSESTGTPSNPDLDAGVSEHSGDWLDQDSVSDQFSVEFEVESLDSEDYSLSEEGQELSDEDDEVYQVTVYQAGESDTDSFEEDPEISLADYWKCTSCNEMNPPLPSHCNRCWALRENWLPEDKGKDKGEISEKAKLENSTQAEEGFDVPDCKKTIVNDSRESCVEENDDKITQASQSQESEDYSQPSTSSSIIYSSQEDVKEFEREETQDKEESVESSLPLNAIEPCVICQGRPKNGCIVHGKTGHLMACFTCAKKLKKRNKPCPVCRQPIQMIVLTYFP
# CF NFkB block – inhibitors of PAF-induced NF-kB signaling, primary screen, cell-based, GFP fluorescence, uHTS; KKLEB NF-kB-GFP reporter, GFP fluorescence overnight; inhibition, % at 5 µM; 360,000 compounds, 0.86% hits;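 active = at least 50% inhibition at 5 µM, scaled per plate between neutral and stimulator controls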;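 also: PAF is a Pseudomonas aeruginosa culture filtrate used as stimulus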
# HSP90 refold inh – HSP90 inhibitors, primary screen, cell lysate, luminescence; Heat shock protein HSP 90 (rabbit reticulocyte lysate; luciferase refolding); Rabbit reticulocyte lysate, luciferase refolding luminescence, 3 h; inhibition, % at 5.6 µM; 290,000 compounds, 0.91% hits; AID 1789, 2009;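 active = inhibition above the screen-wide mean plus 3 SD, computed separately per campaign, cut at about 16% in these data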;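 also: inhibitors lower the luminescence because luciferase stays unfolded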
# LGR2 antag – inhibitors of bursicon-induced LGR2 CRE-luciferase signal, primary screen, cell-based, HEK293, CRE-luciferase reporter, bursicon stimulation; Drosophila bursicon receptor LGR2 (rickets); bursicon-stimulated, 4 h; inhibition, % at 9.99 µM; 380,000 compounds, 0.35% hits;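 active = drop in luminescence signal, shown as inhibition above about 50% in the replicate tests, limit read from the data, passing the limit was not always enough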;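 also: agonist challenge used bursicon conditioned medium at about half maximal strength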
# KKLEB cytotox – cytotoxicity in KKLEB CF airway cells, primary screen, cytotoxicity control for CF NF-kB inhibitor project, cell-based, uHTS, fluorescence assay plates; KKLEB CF airway cells viability, ATPlite luminescence, overnight; stronger effect = lower value; cells stimulated with P. aeruginosa culture filtrate; 360,000 compounds, 0.36% hits; activity change (cytotoxicity), % at 5 µM;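 active = corrected activity change at or below -50% at 5 µM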
# Peg3 promoter – Peg3 promoter-driven luciferase inhibitors, primary screen, cell-based, HeLa, luciferase luminescence; HeLa PEG-Prom luciferase reporter, overnight; inhibition, % at 20 µM; 360,000 compounds, 1.7% hits;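 active = inhibition of at least 50% at 20 µM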
# Mdm2 MdmX conf – Mdm2-MdmX complex disruptors, retested hits, confirmation, luminescence, single concentration; shares compounds with Mdm2-MdmX inh; Mdm2-MdmX binding, luminescent assay; inhibition, % at 8 µM; 10,000 compounds, 55% hits; AID 489028, 2010; in the data active = inhibition above about 40%
# FLuc counter – full-length luciferase signal inhibition, confirmation, counter-screen for Mdm2/MdmX interaction inhibitor project, cell-based, single concentration, SaOS-2 | shares compounds with Mdm2-MdmX inh | SaOS-2 full-length luciferase counterscreen, luminescence | inhibition, % at 8 µM | AID 504607, 2011 | 6,200 compounds, 77% hits;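 active = mean inhibition at 8 µM reaching about 37%, which flags the compound as non-specific, limit read from the data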;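 also: p53-null SaOS-2 cells with luciferase driven by a doxycycline-inducible promoter; compound on cells about two nights before reading with doxycycline added after day one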
# Numbers stand for hits; n = inactive; x = no result given.
SMILES,Mdm2-MdmX inh,CF NFkB block,HSP90 refold inh,LGR2 antag,KKLEB cytotox,Peg3 promoter,Mdm2 MdmX conf,others
S=C(NNc1ccc2ccccc2c1)NC1CCCCC1,64,n,n,n,n,n,55,FLuc counter=n
O=C(Nc1ccc(F)cc1)Nc1cc(OCC(F)(F)F)cc(OCC(F)(F)F)c1,89,n,n,n,n,n,90,FLuc counter=52
Cc1ccc([N+](=O)[O-])cc1S(=O)(=O)Nc1cccc(S(=O)(=O)Nc2ccccc2C(=O)O)c1,n,n,x,x,n,n,x,
COc1cnc(-c2ccccn2)nc1N(C)c1ccccc1,80,n,n,n,n,n,77,FLuc counter=56
Cn1cccc1/C=C1\Cc2ccccc2C1=O,n,n,n,n,n,n,x,
O=C(Nc1cccc(S(=O)(=O)N2CCCCC2)c1)c1ccccc1NS(=O)(=O)c1ccc(F)cc1,89,n,n,n,n,n,71,FLuc counter=111
CCc1nc(SCC(=O)Nc2ccccc2)c2c(=O)n(C)c(=O)n(C)c2n1,n,n,n,n,n,n,x,
COc1ccccc1CN1[C@H](CO)[C@H]2c3ccccc3N(C(=O)c3ccncc3)C[C@H]21,x,x,x,n,x,x,x,
C[C@@H]1CN([C@@H](C)CO)C(=O)Cc2cc(NC(=O)Nc3ccccc3)ccc2O[C@H]1CN(C)CC1CCCCC1,x,x,x,n,x,x,x,
CC(=O)c1cc2c(cc1NC(=O)c1ccc(Cl)cc1)OCCO2,57,n,n,n,n,n,n,
COc1cc2c(cc1OC)[N+]([O-])=C(c1ccccc1)C2=O,x,x,x,n,x,x,x,
Cc1onc(-c2ccccc2Cl)c1C(=O)c1ccccc1,n,n,n,n,n,n,x,
COc1ccc(NC(C)C(=O)N/N=C/c2c(O)ccc3ccccc23)cc1 (stereo unspecified),65,n,n,n,n,57,56,FLuc counter=39
C[C@H](CO)N1C[C@H](C)[C@H](CN(C)S(=O)(=O)c2ccc(Cl)cc2)Oc2ccc(NC(=O)CCN3CCOCC3)cc2CC1=O,x,x,x,n,x,x,x,
C=CCCc1ccc(C#N)c(SCc2c(C(=O)OCC)c3cc(OC(C)=O)c(Br)cc3n2C)n1,66,n,n,x,n,n,89,FLuc counter=n
O=C(C[C@H]1CC[C@@H]2[C@H](COC[C@H](O)CN2S(=O)(=O)c2ccccc2F)O1)NCc1ccccc1F,x,x,x,n,x,x,x,
CCOC(=O)Nc1ccc2c(c1)C(=NO)c1ccccc1-2,x,n,x,n,n,n,x,
CC(C)c1c(C(=O)N/N=C/c2ccccc2OCc2c(F)cccc2Cl)nnn1-c1nonc1N,56.6,n,n,n,n,n,52.3,FLuc counter=55.2
Cc1cc(C)cc(N(CCC(=O)Nc2nnc(C3CC3)s2)S(=O)(=O)c2ccc(Cl)cc2)c1,51.3,n,n,x,n,n,59.9,FLuc counter=76.5
CC(C)(C)C(=O)NC(=S)NNC(=O)c1ccncc1,n,n,n,n,n,n,x,
CC(C)N=c1cc2n(-c3ccc(Cl)cc3)c3ccccc3nc-2cc1Nc1ccc(Cl)cc1,97.1,91.7,x,x,n,101.5,94.2,FLuc counter=n
COc1ccc(-c2cc3c(=O)n(CC(=O)NCc4ccc(F)cc4)ncn3n2)cc1,86,n,n,n,n,n,n,
Cc1cc2nc(C3CCCN(C(=S)Nc4ccccc4)C3)[nH]c2cc1C (stereo unspecified),51.5,n,n,x,n,n,n,
COCC(=O)Nc1ccc2c(c1)C(=O)N(C)[C@H]1CC[C@H](CC(=O)Nc3ccccc3)O[C@@H]1CO2,x,x,x,n,x,x,x,
COc1ccc(NC(=O)C2CCN(c3cc(-c4ccccc4)nc4ncnn34)CC2)cc1OC,54,n,n,n,n,n,n,FLuc counter=60
SMILES,Mdm2-MdmX inh,CF NFkB block,HSP90 refold inh,LGR2 antag,KKLEB cytotox,Peg3 promoter,Mdm2 MdmX conf,others
COc1ccc2cc1Oc1ccc(cc1)C[C@H]1c3c(cc(OC)c4c3Oc3c(ccc5c3[C@H](C2)N(C)CC5)O4)CCN1C,100.3,87.2,x,x,-87.6,99.7,42.2,FLuc counter=n
Cc1cc(Br)ccc1SCC(=O)OC/C(O)=C(\C#N)c1nc2ccccc2[nH]1,82.6,n,n,n,n,n,n,
C#CCOCCOCCOCCNc1nc(N2CCN(C(=O)CCCCCCCCCCNC(=O)[C@@H](CCSC)n3cc(CCO)nn3)CC2)nc(N2CCN(C(=O)CCCCCCCCCCNC(=O)[C@@H]([C@H](C)O)n3cc(C)nn3)CC2)n1,n,n,x,n,n,n,x,
CCOC(=O)c1c(CN2CCCCC2)n(C)c2cc(Br)c(OC)cc12,n,n,n,x,n,n,x,
Cn1c(C(=O)O)c(CC(=O)Nc2ccccc2F)c2ccccc21,n,n,n,x,n,n,x,
CCOC(=O)c1c(C)nc2sc(C(=O)Nc3ccccc3)c(N)c2c1-c1ccc(OC)cc1,59,n,n,x,n,n,n,
O=C(N/N=C/c1c(O)ccc2ccccc12)c1ccc[n+](CCO)c1,n,n,n,n,n,n,x,
COc1cccc(-c2nc3ccccc3s2)c1,n,n,n,x,n,n,x,
Cc1nc2ccccc2c(=O)n1NC(=O)c1ccc(Cl)cc1,n,n,n,n,n,n,x,
O=C(O)c1ccccc1NC(c1ccccc1)c1ccc2cccnc2c1O (stereo unspecified),x,n,x,n,n,n,x,
COc1ccc(C[C@H](N)C(=O)N[C@H]2[C@@H](O)[C@H](n3cnc4c(N(C)C)ncnc43)O[C@@H]2CO)cc1,96.5,n,x,n,n,102.3,99.2,FLuc counter=53.6
COc1ccc2nc(C)cc(N/N=C/c3ccccc3)c2c1,100.4,n,x,x,n,106.9,n,
O=C(N/N=C/c1ccc[nH]1)c1ccc(COc2cccc3cccnc23)cc1,96.9,n,n,n,-54.2,89.2,82.7,FLuc counter=52.3
C[C@H](CO)N1C[C@H](C)[C@H](CN(C)CC2CCCC2)OCc2cnnn2CCCC1=O,x,x,x,n,x,x,x,
S=C(Nc1ccc(Cl)c(Cl)c1)NC1CCCCC1,85,n,n,n,n,n,50,FLuc counter=62
Cn1c(-c2ccccc2)cc2onc(-c3ccccc3)c2c1=O,62,n,x,94,n,n,n,FLuc counter=113
COc1ccccc1CN1[C@H](C(=O)NCCc2ccncc2)[C@@H](CO)[C@@H]2Cn3c(cccc3=O)[C@@H]21,x,x,x,n,x,x,x,
O=C(Cc1cccnc1)N1CC(=O)N2[C@H](CO)[C@@H](c3ccc(C4=CCCC4)cc3)[C@H]2C1,x,x,x,n,x,x,x,

# Screening results: PubChem, several laboratories
